In the library only some 3.7% were active in any assay of this set; here they are far more common.
TGFb SMAD3 inh – TGF-b pathway inhibition | HepG2 CAGA-GFP TGF-b/SMAD3 reporter, GFP fluorescence, 18 h; TGF-beta stimulated, 500 pg/mL final | Potency, µM (titrated, usually from 46.1 µM), hits mostly inhibitors | 1.2% of 410,000 active | AID 588855; also: nearly all actives have a fitted effect of over 65% in size
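Cell-based qHTS in HEPG2 carrying a CAGA-GFP Smad reporter; compounds added before 500 pg/mL final TGF-beta, 18 h incubation at 37 degrees C, GFP fluorescence quantified per cell by imaging cytometry.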
GLP-1R agonist – agonists of human GLP-1 receptor; P43220; HEK293 GLP-1R CRE-luciferase, luminescence, 4-6 h; cells express a hypersensitive GLP-1R form; Potency, µM (highest dose often 45.6 µM), usual class: activators; 0.007% of 380,000 active
Target sequence (P43220 whole entry, looked up): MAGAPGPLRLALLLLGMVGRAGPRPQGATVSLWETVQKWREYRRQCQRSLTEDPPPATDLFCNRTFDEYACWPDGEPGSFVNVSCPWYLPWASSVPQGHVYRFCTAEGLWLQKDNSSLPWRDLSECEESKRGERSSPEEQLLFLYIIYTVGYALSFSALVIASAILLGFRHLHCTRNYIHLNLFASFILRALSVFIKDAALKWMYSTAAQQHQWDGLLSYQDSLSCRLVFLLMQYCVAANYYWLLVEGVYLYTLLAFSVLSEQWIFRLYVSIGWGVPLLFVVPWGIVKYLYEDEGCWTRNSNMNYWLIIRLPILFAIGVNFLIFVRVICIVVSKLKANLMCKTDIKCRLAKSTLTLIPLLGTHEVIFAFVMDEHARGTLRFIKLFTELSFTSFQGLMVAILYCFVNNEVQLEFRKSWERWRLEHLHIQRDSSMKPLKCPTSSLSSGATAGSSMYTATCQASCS
HepG2 tox-1 – counter-screen for TGF-b inhibitors: cytotoxicity in HepG2 cells; HepG2 CAGA-GFP viability, ATP luminescence, 18 h; Potency, µM (top dose mostly 46.1 µM), usual class: cytotoxic; 0.76% of 410,000 active
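HepG2 CAGA-GFP cells (1000/well, DMEM with 1% FBS) received compound, then TGF-beta at 500 pg/mL final, and were incubated 18 hours at 37 degrees C. Viability was read by CellTiter-Glo luminescence. Media-only wells were set as complete cell-killing and DMSO as no toxicity.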
GLP-1R inv ag – acts as inverse agonist at human GLP-1 receptor; Potency, µM (highest dose often 38.3 µM), usual class: inhibitors; 1.6% of 410,000 active; HEK293 GLP-1R CRE-luciferase, luminescence, 24 h; GLP-1R form is constitutively active; P43220; also: nearly all actives have a fitted effect of over 55% in size
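Cells are plated, allowed 12 hours at 37 deg C, then treated with compounds for 24 hr before luciferase detection reagent is added and luminescence is read after 12 min at room temperature. The HEK293 line carries constitutively active GLP-1R with a cAMP-responsive reporter.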
ATXN2 expr inh – ATXN2 expression inhibition; 0.72% of 360,000 active; HEK-293 ATXN2-luciferase reporter, luminescence, 24 h; Potency, µM (highest dose often 57 µM), actives largely listed as inhibitors; also: nearly all actives have a fitted effect of over 55% in size
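ATXN2-luciferase reporter cells (luciferase flanked by upstream and downstream ATXN2 gene portions) were treated 24 h at 37 °C with compounds at up to 57 uM. SteadyGlo luminescence gave expression; GF-AFC fluorescence gave viability.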
ATXN viability – viability counter-screen for ATXN expression inhibitors; Potency, µM (doses to about 56.7 µM), most hits filed as cytotoxic; 0.49% of 400,000 active; S2 cells (HEK-293 line with an ATXN2-luciferase reporter) viability, CellTiter-Fluor protease fluorescence, 24 h; also: nearly all actives have a fitted effect of over 40% in size
TGFb CAGA inh – confirmation of TGF-b signaling inhibitors in HepG2 reporter cells; shares compounds with TGFb SMAD3 inh; 63% of 1,600 active; Potency, µM (series often up to 46.1 µM), most hits filed as inhibitors; AID 720534; HepG2 CAGA-GFP TGF-b reporter, GFP fluorescence, 18 h; cells stimulated with TGF-beta, 500 pg/mL; also: nearly all actives have a fitted effect of over 65% in size
HepG2 tox-2 – HepG2 cytotoxicity, TGF-b inhibitor counterscreen; shares compounds with TGFb SMAD3 inh; HepG2 CAGA-GFP viability, ATP luminescence, 18 h; cells stimulated with TGF-beta, 500 pg/mL; Potency, µM (series often up to 46.1 µM), most hits filed as inhibitors; 27% of 1,600 active; AID 720535; also: nearly all actives have a fitted effect of over 70% in size
CCL64 TGFb inh – orthogonal confirmation of TGF-b inhibitors in CCL64 cells. shares compounds with TGFb SMAD3 inh. CCL64 CAGA-GFP reporter, TGF-b stimulated, GFP fluorescence, 18 h. Potency, µM (titrated, usually from 46.1 µM), actives largely listed as inhibitors. 41% of 1,600 active. AID 720536; also: nearly all actives have a fitted effect of over 65% in size
TGFb COP inh – TGF-b inhibition validated with COP promoter | shares compounds with TGFb SMAD3 inh | HepG2 COP-GFP TGF-b reporter, GFP fluorescence, 18 h; cells stimulated by added recombinant TGF-beta | Potency, µM (highest dose often 46.1 µM), hits mostly inhibitors | 3% of 1,600 active; also: nearly all actives have a fitted effect of over 70% in size
Of the large screens only hits and unclear results are named; the others gave an inactive call (follow-up assays come after a bar, where shown). Calls follow the shape of the dose curve; as a rule, active = well fitted curve in the direction sought with a large enough effect; inconclusive = small, poorly fitted or top-dose-only effect, or another doubt; inactive = no such curve, though single readings can be large; an effect the other way counts as inactive or inconclusive.

COc1ccc(C[C@@H]2CN3C(=NC[C@@H]3Cc3ccc(O)cc3)N2C[C@H](C)NC(=O)CCC2CCCCC2)cc1	TGFb SMAD3 inh 13µM, GLP-1R inv ag inconclusive, ATXN viability inconclusive | TGFb CAGA inh inactive | HepG2 tox-2 inconclusive | CCL64 TGFb inh inconclusive | TGFb COP inh inactive
CCCCc1ccc(NC(=S)Nc2ccc(Nc3ccc(OC)cc3)cc2)cc1	TGFb SMAD3 inh 8.9µM, GLP-1R inv ag inconclusive | TGFb CAGA inh 23µM | HepG2 tox-2 inconclusive | CCL64 TGFb inh inconclusive | TGFb COP inh inactive
CC(CCC(C)[n+]1cccc(Br)c1)[n+]1cccc(Br)c1 (stereo not drawn)	none (no result: GLP-1R agonist, GLP-1R inv ag, ATXN2 expr inh, ATXN viability)
Nc1cc2c(cc1Br)[nH]c(=O)c1ccccc12	TGFb SMAD3 inh 10µM, GLP-1R inv ag inconclusive, ATXN viability inconclusive
O=C(NCc1ccco1)c1cc([N+](=O)[O-])ccc1N1CCCCC1	ATXN viability inconclusive
CC1=NN(C(=O)c2cccnc2)C(O)(C(F)(F)F)C1 (stereo not drawn)	GLP-1R inv ag inconclusive
Cc1cccc2c1N(Cc1ccccc1OCCC(C)C)C(=O)C2=O	none (no result: TGFb SMAD3 inh, GLP-1R agonist, ATXN2 expr inh, ATXN viability)
CC12CCC(C(=O)Nc3ccc(Br)cn3)(OC1=O)C2(C)C (stereo not drawn)	HepG2 tox-1 4.5µM
CCOc1cccc2sc(NC(=O)CCS(=O)(=O)c3ccccc3)nc12	TGFb SMAD3 inh 14µM | TGFb CAGA inh 12µM | HepG2 tox-2 23µM | CCL64 TGFb inh 18µM | TGFb COP inh inconclusive
Cn1c(CNc2ccc(C(=N)N)cc2)nc2cc(C(=O)N(CCC(=O)O)c3ccccn3)ccc21	none (no result: TGFb SMAD3 inh, GLP-1R agonist, HepG2 tox-1, GLP-1R inv ag, ATXN viability)
COc1cc([C@@H]2c3cc4c(cc3[C@@H](O)[C@H]3COC(=O)[C@H]23)OCO4)cc(OC)c1O[Si](C)(C)C(C)(C)C	TGFb SMAD3 inh inconclusive, GLP-1R inv ag inconclusive, ATXN2 expr inh inconclusive (no result: ATXN viability)
CCOc1ccc(CCNC(=O)CCc2c(C)nc3c(c(C)nn3-c3ccccc3)c2C)cc1OCC	TGFb SMAD3 inh inconclusive
Cc1cc(C)c(S(=O)(=O)NC2CC3CCC2C3)c(C)c1 (stereo not drawn)	TGFb SMAD3 inh inconclusive, GLP-1R inv ag inconclusive | TGFb CAGA inh inconclusive | HepG2 tox-2 inactive | CCL64 TGFb inh inactive | TGFb COP inh inactive
Cc1cccc(NC(=O)CC2CCC2)c1	none

Source: PubChem BioAssay
